TRPM1 prom inh = reduces MITF-dependent TRPM1 promoter luciferase signal; inhibition, % at 12.5 µM; SK-MEL-5 TRPM1 promoter luciferase, 24 h; AID 488899; 330,000 tested, 0.83% active;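 active = mean inhibition across replicates of 60% or more, whatever share of single replicates reaches that level; inconclusive = some that reach 60%, reason not given; inactive = mean inhibition across replicates below 60%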
LGR2 inh = blocks bursicon-induced cAMP signaling via Drosophila LGR2; HEK293 LGR2, CRE-luciferase, bursicon-stimulated, 4 h; inhibition, % at 9.99 µM; 380,000 tested, 0.35% active;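 active = drop in luminescence signal, shown as inhibition above about 50% in the replicate tests, limit read from the data, passing the limit was not always enough; inconclusive = probably only some replicates passing the limit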;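 note: agonist challenge used bursicon conditioned medium at about half maximal strength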
Shn3 3UTR inh = reduces Shn3 3'UTR luciferase signal in osteoblasts | AID 588674 | 360,000 tested, 0.52% active | inhibition, % at 12.5 µM | Clone20 osteoblast Shn3 3'UTR firefly luciferase, 24 h;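 active = mean inhibition of at least 75% with every replicate also reaching 75%; inconclusive = mean inhibition at least 75% but some replicate below; inactive = mean inhibition below 75%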;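 note: 0% = median of neutral control wells and 100% = pilot-screen positive control compound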
LMP1 NFkB inh = reduces LMP1-driven NF-kappaB luciferase signal. AID 504558. 350,000 tested, 0.69% active. LMP1-induced NF-kappaB luciferase reporter cells, luminescence. inhibition, % at 12.5 µM; in the data active = inhibition above about 41%; inconclusive = no clear call, values can overlap the other calls;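 note: 0% = neutral control wells and 100% = reference inhibitor control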
EWS-Fli block = EWS/Fli transcriptional activity inhibition. A673 NR0B1-luciferase reporter, viability-normalised. 350,000 tested, 0.67% active. inhibition, % at 12.6 µM;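 active = mean inhibition of at least 50% after viability correction, with every replicate also passing that limit; inconclusive = mean reaches 50% but only one of two replicates passes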;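 note: firefly luciferase signal divided by Alamar Blue viability fluorescence both relative to DMSO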
PAX8 reporter = PAX8 transcriptional activity inhibition. RMG-I TPO-luciferase reporter, SteadyGlo, 24 h. inhibition, % at 12.6 µM. 360,000 tested, 1.2% active;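 active = mean replicate inhibition at least 60% with every replicate also reaching 60%; inconclusive = only one of the two criteria is met; inactive = mean below 60% and not all replicates reaching 60%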;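 note: luciferase light reporting Pax8 driven TPO promoter activity; plate controls were median of neutral control wells for no effect and mitoxantrone controls for full effect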
Starred values were filed as active, the others as inactive; ? = inconclusive; nt = no result given. Compounds with a hit are over-represented: about 2.2% of the library has one in this group of screens.

SMILES	TRPM1 prom inh	LGR2 inh	Shn3 3UTR inh	LMP1 NFkB inh	EWS-Fli block	PAX8 reporter
C[C@@H]1CCCCO[C@H](CN(C)Cc2ccccc2)[C@H](C)CN([C@H](C)CO)C(=O)c2cc(NC(=O)C3CCCCC3)ccc2O1	nt	3	nt	nt	11	-5
COc1ccccc1C1CC(c2ccco2)=NN1c1ccccc1 (stereo unspecified)	7	-11	-4	0	6	80*
Cc1ccc(-c2ccc([C@H]3[C@@H](CO)N4CCCCN(C(=O)Nc5cccc(F)c5)C[C@H]34)cc2)cc1	nt	12	nt	nt	15	108*
O=C1NC(=O)/C(=C\c2ccc(OCc3cccc(C(=O)O)c3)c(Cl)c2)N1	41	83*	7	?	25	33
O=C(NC1CCC1)[C@@H]1[C@@H](CO)[C@@H]2Cn3c(ccc(C4=CCCCC4)c3=O)[C@H]1N2CC1CC1	nt	-3	nt	nt	2	3
COc1ccccc1C#Cc1ccc([C@@H]2[C@@H](CO)N(C(=O)C3CCCCC3)[C@H]2C#N)cc1	nt	18	nt	nt	10	85*
COc1cc2c(cc1OC)C(C)=NC1(CCCCC1)C2	-7	-14	12	1	14	39
C[C@@H]1CCCCO[C@@H](CN(C)Cc2ccccc2)[C@@H](C)CN([C@H](C)CO)C(=O)c2cc(NC(=O)Nc3ccc(C(F)(F)F)cc3)ccc2O1	nt	23	nt	nt	-13	77*
C[C@@H]1CN([C@H](C)CO)C(=O)c2cc(NC(=O)Nc3ccc(C(F)(F)F)cc3)ccc2O[C@@H](C)CCCCO[C@@H]1CN(C)C(=O)c1ccccc1	nt	12	nt	nt	-4	88*
Cc1ccc(-c2nn3c(C)nnc3s2)cc1NC(=O)c1ccc(-c2cccc(Cl)c2)o1	-11	nt	16	16	nt	31
O=C(NCC1CC1)[C@@H]1[C@@H](CO)[C@@H]2Cn3c(ccc(/C=C/c4ccccc4)c3=O)[C@H]1N2C(=O)C1CCC1	nt	7	nt	nt	-1	nt
CN(C)c1cccc(C(=O)N/N=C/c2ccccc2F)c1	15	86*	40	44*	-45	34
C[C@H]1CN([C@@H](C)CO)S(=O)(=O)c2ccc(-c3cccnc3)cc2O[C@@H]1CN(C)C(=O)C1CC1	nt	0	nt	nt	-8	nt
Cc1cccc(-c2ccc3ncnc(NCc4cccnc4)c3c2)c1	12	0	23	-9	15	4
COc1cccc(C(=O)Nc2ccc3c(c2)C(=O)N(C)C[C@@H](OC)[C@H](C)CN(CCc2ccccc2)[C@H](C)CO3)c1	nt	9	nt	nt	11	71*
Cc1cc(OCC(=O)NC(C)C)cc(C)c1Br	1	-3	2	-6	5	65*
CCOC(=O)C1=C(CC)Nc2ccccc2N=C1NC(=O)CCNC(C)=O	-17	7	-2	-12	4	-6
CN1CCN(C(=O)C[C@@H]2CC[C@H](NC(=O)c3ccc4c(c3)OCO4)[C@H](CO)O2)CC1	nt	10	nt	nt	10	0
CCC(C)[C@@H](NC(=O)OC(C)(C)C)c1nnc(S(=O)(=O)Cc2cccc(C)c2)o1 (stereo partly specified)	71*	nt	98*	1	nt	nt
O=[N+]([O-])c1c(Nc2ccc(O)cc2)cc(Cl)c2nonc12	96*	41	95*	13	61*	113*
Cc1ccc(S(=O)(=O)Nc2cccc3c2O[C@H](CN(C)S(=O)(=O)c2cccs2)[C@@H](C)CN([C@H](C)CO)C3=O)cc1	nt	5	nt	nt	-8	-10
CCCCCC(=O)N(O)C1CC(=O)N(c2ccccc2)C1=O (stereo unspecified)	1	9	4	23	nt	nt
Cc1noc(C)c1S(=O)(=O)N(C)C[C@H]1Oc2ccc(NC(=O)Nc3ccc(C(F)(F)F)cc3)cc2CC(=O)N([C@@H](C)CO)C[C@@H]1C	nt	-5	nt	nt	-2	3
COc1ccc(OCCNC(=O)/C=C/c2ccc([N+](=O)[O-])cc2)cc1	1	8	13	0	3	107*
